# Test results from PubChem BioAssay (NCI).
# The panel holds about 83,000 compounds, 20% with a hit somewhere; the sample as a whole holds those more often.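 Compound tested at a single concentration for 48 hours in 96-well plates; a percent growth value below 10 was scored as active.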 Values without a mark were called inactive. Activity calls are given as the source filed them.
# Key:
# Test in all cases: NCI-60 one-dose screen, 48 h (100 = growth as untreated, 0 = no growth, -100 = all killed)
# Conditions in all cases: 10 µM
# K-562 leukemia = test system: K-562 leukemia
# MALME-3M melanoma = test system: MALME-3M melanoma
# MDA-MB-231 breast = test system: MDA-MB-231 breast
# RXF 393 renal = test system: RXF 393 renal
# SF-268 CNS = test system: SF-268 CNS
# SF-295 CNS = test system: SF-295 CNS
# SF-539 CNS = test system: SF-539 CNS
# UACC-257 melanoma = test system: UACC-257 melanoma
# M14 melanoma = test system: M14 melanoma
# HCT-15 colon = test system: HCT-15 colon
SMILES,growth (K-562 leukemia),growth (MALME-3M melanoma),growth (MDA-MB-231 breast),growth (RXF 393 renal),growth (SF-268 CNS),growth (SF-295 CNS),growth (SF-539 CNS),growth (UACC-257 melanoma),growth (M14 melanoma),growth (HCT-15 colon)
S=C1SCC(c2ccccc2)S1 (stereo not given),106%,118%,107%,105%,111%,117%,95.7%,89.6%,113%,100%
CC(=O)N1C/C(=C/c2ccc(Cl)cc2)C(=O)/C(=C/c2ccc(Cl)cc2)C1,2.09% (active),-56.4% (active),-23.6% (active),-92.8% (active),-26.8% (active),-30.1% (active),-39.4% (active),-32.2% (active),-51.1% (active),-5.84% (active)
O=C(Nc1cccc(-n2cc(-c3ccncc3)c(-c3ccc(O)c(Cl)c3)n2)c1)c1ccc(N2CCOCC2)c(C(F)(F)F)c1,3.17% (active),21.3%,-30.5% (active),-8.59% (active),63.2%,-39.7% (active),-28% (active),60.1%,36.8%,16.6%
CCOC(=O)c1ccoc1,93.8%,100%,128%,110%,108%,108%,95.6%,80.3%,106%,97%
CC(C)(C)c1cc(Br)cc(C(C)(C)C)c1O,101%,103%,116%,101%,113%,97.8%,104%,104%,115%,105%
Cc1ccc(S(=O)(=O)Oc2ccc3c4c(c(=O)oc3c2)CCCCC4)cc1,36.7%,71.9%,74.5%,68.6%,77.2%,48.7%,39.8%,32%,71%,41.3%
CSc1nn(-c2ccccc2)c2ncnc(Oc3ccccc3)c12,96.5%,104%,98.3%,83.6%,92.5%,101%,98%,107%,102%,93.2%
O=C(N/N=C/c1ccccc1O)C(O)(c1ccccc1)c1ccccc1,52.9%,74%,60.5%,85.2%,46.8%,-12.8% (active),60.6%,68.6%,57.4%,32%
Cc1cc2c(C)c3cc(C)c(N)cc3nc2cc1N,1.18% (active),-3.24% (active),20.3%,16.3%,15.2%,39.5%,19.4%,18.9%,9.16% (active),24.8%
C#Cc1ccc(-n2c(/C=C/c3ccc4ccccc4c3)nc3ncccc3c2=O)cc1,6.94% (active),39.5%,42.1%,-21.4% (active),37.8%,19.6%,70.5%,13%,1.76% (active),25.4%
